From PubChem BioAssay
Inconclusive results are not listed. Calls of active or inactive are those of the source.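 How the source made its calls, unless noted: active means viability at or below 30% in both replicate assays; inconclusive means viability at or below 30% in just one of the two assays; inactive means the rest.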

Assays:
[1] = Her2 expression decrease, cell viability multiplex – SKBR3 breast tumor cells, AlphaScreen, ATP viability, primary screen (AID 461;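 active means Her2 level under about 52% in both replicate screens, with viability over 70% of control, limit read from the data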;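 on Her2 level: lower value means less Her2 protein in the cells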;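 on viability: percent of carrier control wells set as 100% viability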); conditions: SKBR3 Her2 protein level, 18-24 h, measured here: SKBR3 viability, ATP luminescence, at 10 µM
[2] = molecular target: Receptor tyrosine-protein kinase erbB-2 (Homo sapiens) (UniProt P04626); experiment: as above; conditions: 18-24 h, at 10 µM, stronger effect = lower value
Chain of Receptor tyrosine-protein kinase erbB-2 (Homo sapiens) (P04626 whole entry, looked up): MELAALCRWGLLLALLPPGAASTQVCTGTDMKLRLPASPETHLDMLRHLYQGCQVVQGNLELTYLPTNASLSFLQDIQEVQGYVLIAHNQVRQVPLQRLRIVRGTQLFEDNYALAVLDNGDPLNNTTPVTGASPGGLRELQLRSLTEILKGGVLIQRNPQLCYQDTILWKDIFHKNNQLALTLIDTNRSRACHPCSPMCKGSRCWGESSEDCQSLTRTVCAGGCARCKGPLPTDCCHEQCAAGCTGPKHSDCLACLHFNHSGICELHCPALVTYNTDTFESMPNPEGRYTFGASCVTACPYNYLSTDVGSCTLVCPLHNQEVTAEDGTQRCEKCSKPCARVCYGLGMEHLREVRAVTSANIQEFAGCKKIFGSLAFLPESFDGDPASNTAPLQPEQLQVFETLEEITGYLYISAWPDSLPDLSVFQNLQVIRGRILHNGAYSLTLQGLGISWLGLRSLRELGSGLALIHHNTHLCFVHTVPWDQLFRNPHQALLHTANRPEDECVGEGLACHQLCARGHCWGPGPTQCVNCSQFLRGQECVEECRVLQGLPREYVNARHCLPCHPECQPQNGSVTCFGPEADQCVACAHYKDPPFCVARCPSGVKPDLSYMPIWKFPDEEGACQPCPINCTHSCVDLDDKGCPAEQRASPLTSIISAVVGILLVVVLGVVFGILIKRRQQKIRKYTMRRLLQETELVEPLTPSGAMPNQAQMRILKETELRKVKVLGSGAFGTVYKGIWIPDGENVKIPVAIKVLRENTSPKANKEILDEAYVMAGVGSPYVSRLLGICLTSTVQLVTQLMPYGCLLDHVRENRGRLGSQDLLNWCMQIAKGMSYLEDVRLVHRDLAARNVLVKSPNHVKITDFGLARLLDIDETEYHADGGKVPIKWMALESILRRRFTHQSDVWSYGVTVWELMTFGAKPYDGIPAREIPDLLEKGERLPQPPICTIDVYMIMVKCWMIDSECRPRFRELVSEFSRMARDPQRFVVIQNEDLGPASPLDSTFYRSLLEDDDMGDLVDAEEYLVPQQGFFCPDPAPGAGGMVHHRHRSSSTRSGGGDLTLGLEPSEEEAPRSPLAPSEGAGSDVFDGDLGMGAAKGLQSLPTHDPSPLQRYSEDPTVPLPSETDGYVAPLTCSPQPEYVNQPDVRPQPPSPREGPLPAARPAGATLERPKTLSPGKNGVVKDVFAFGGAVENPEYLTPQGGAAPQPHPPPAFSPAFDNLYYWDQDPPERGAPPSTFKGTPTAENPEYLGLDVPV

[3] = reduced viability of SK-BR-3 breast cancer cells – cell-based, 24 h, human, pilot screen (AID 572;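 active means viability at or below 10% of carrier control in both of two separate runs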;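 further: compound exposure lasted between 18 and 24 h rather than exactly 24 h; 100% = carrier-treated control wells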); conditions: SK-BR-3 viability, CellTiter-Glo luminescence, at 10 µM, stronger effect = lower value
[4] = HUVEC growth inhibition – cell-based, human, primary screen (AID 575); conditions: HUVEC proliferation, CellTiter-Glo luminescence, 72 h; at 10 µM; stronger effect = lower value;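 further: 100% = median of untreated cell wells with 0.1% DMSO on each plate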
[5] = H69AR cell proliferation blockers – human, duplicate replicates, primary screen (AID 580;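 active means viability at or under a set limit in both replicates, limit being median viability minus 3 SD, cut at about 48% in these data, passing the limit was not always enough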;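 further: 100% = mean luminescence of untreated wells and 0% = no signal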); conditions: H69AR lung tumor cells viability, ATP luminescence, 72 h; at 10 µM; stronger effect = lower value
[6] = MRP1 drug-resistance reversers in H69AR cells – cell-based, doxorubicin co-treatment, pilot screen (AID 601;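 active means viability loss from added drug above about 55%, and viability with drug at most 40%, in both replicates, limit read from the data, passing the limit was not always enough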); conditions: CellTiter-Glo, 72 h, at 10 µM; for differential viability (reversal): stronger effect = higher value
[7] = yeast transport mutant growth inhibition pilot in 384-well plates, post-Golgi transport modulator project (AID 636; in the data active means inhibition above about 31%); conditions: absorbance 615 nm, about 18 h, stronger effect = higher value
[8] = growth suppression of yeast trafficking mutant, preliminary HTS, modulators of trafficking downstream of Golgi apparatus project, 1536-format plate, OD 615 nm (AID 637; in the data active means inhibition above about 30%); conditions: yeast transport mutant growth, absorbance 615 nm, 18 h; stronger effect = higher value
[9] = S. cerevisiae growth inhibition in permissive medium (OD615), pilot counter-assay for S. cerevisiae lifespan shortening project, permissive growth control (AID 705;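 active means growth inhibition above 25% in both replicates, a cutoff set 3 SD above the mean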); conditions: OD615, 24 h, at 10 µM, stronger effect = higher value
[10] = S. cerevisiae growth inhibition in restrictive medium, OD615, pilot screen, restrictive growth control, yeast lifespan reduction project (AID 706;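 active means growth inhibition above a set limit, 3 SD over mean compound inhibition, in both replicates, cut at about 43% in these data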;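 further: modified DeaD lifespan yeast strain shifted to restrictive glucose medium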); conditions: OD615, 48 h, at 10 µM, stronger effect = higher value
[11] = doxorubicin toxicity protection in MRP-1 cells – H69AR cells, CellTiter-Glo, duplicate, MRP-1 activator project, pilot screen (AID 807;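 active means viability increase at or above a cutoff of the median across tested compounds plus 3 SD, cut at about 8.5% in these data, passing the limit was not always enough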;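 further: compound pretreatment 18-22 h then 72 h combined with doxorubicin; 0% = doxorubicin alone and 100% = vehicle without doxorubicin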); conditions: H69AR viability with doxorubicin, CellTiter-Glo luminescence; at 10 µM; stronger effect = higher value
[12] = viability of HCT116 without oncogenic beta-catenin – human colon tumor cells, pilot screen (AID 823;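 active means cell viability at or below a set limit in both duplicate runs, the limit being the all-compound median minus 4 SD, cut at about 23% in these data, passing the limit was not always enough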;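 further: 0% = wells killed by 20 µM Hyamine and 100% = untreated DMSO cell wells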); conditions: HCT116 beta-catenin knockout viability, CellTiter-Glo, 60 h; at 10 µM; stronger effect = lower value
[13] = viability of PTEN-null HCT116 cells – cell-based, HCT116 clonal line, CellTiter-Glo, pilot screen (AID 824;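 active means viability at or below 27.92% in each of two runs, the all-compound median minus 4 SD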;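 further: 0% = 20 µM Hyamine control and 100% = vehicle cell control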); conditions: HCT116 PTEN-deleted viability, 60 h, at 10 µM, stronger effect = lower value
[14] = RAM pathway blockade in budding yeast – dse1pr::URA3 reporter, 5-FOA selection, pilot screen (AID 869;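 active means inhibition over a set limit, the all-compound mean plus 3 SD, in both replicate runs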;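 further: 0% = DMSO wells with no growth and 100% = 10 µM 1-NA-PP1 with full growth; RAM network block rescues cells from 5-FOA so hits raise OD615 growth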); conditions: S. cerevisiae dse1pr::URA3 5-FOA growth, OD615, 2 d; at 10 µM; stronger effect = higher value; strain carries analog-sensitive mutant Cbk1 kinase
[15] = RAM signaling pathway blockade in yeast – S. cerevisiae, Pdr1DBD-CYC8 efflux-inhibited sensitized strain, primary screen (AID 1298;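 active means RAM network inhibition above 8.4% in each of two replicates, 3 SD over the compound average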;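 further: 0% = DMSO untreated cells without growth and 100% = 10 µM 1-NA-PP1 full growth; higher means more yeast growth rescued from 5-FOA killing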); conditions: S. cerevisiae cbk1-as DSE1-URA3 strain, 5-FOA growth OD615, 2 d; at 50 µM; stronger effect = higher value
[16] = H69AR cells + 2 uM doxorubicin, measured here: viability with 2 uM doxorubicin, stronger effect = lower value
[17] = H69AR cells, compound alone cytotoxicity

COc1ccc(OC)c(S(=O)(=O)N2CCN(c3c(C)cccc3C)CC2)c1
viability [1]: 100% | Her2 level [2]: 86% (inactive) | viability [3]: 100% (inactive) | viability [4]: 79.5% (inactive) | viability [5]: 86.9% (inactive) | differential viability (reversal) ([6]; H69AR cells + 2 uM doxorubicin): 3.56% (inactive) | viability [6, 16]: 83.4% | viability [6, 17]: 86.9% | inhibition [7]: -8.53% (inactive) | inhibition [8]: 2.33% (inactive) | growth inhibition [9]: 0.405% (inactive) | growth inhibition [10]: 6.42% (inactive) | viability increase [11]: -2.38% (inactive) | viability [12]: 68% (inactive) | viability [13]: 82.5% (inactive) | inhibition [14]: 1.79% (inactive) | RAM network inhibition [15]: 6.46% (inactive)

Cc1ccc(-n2c3c(cc(C(=O)NCCCN4CCOCC4)c2=O)C(=O)CC(C)(C)C3)cc1
viability [1]: 109% | Her2 level [2]: 110% (inactive) | viability [3]: 109% (inactive) | viability [4]: 87% (inactive) | viability [5]: 85% (inactive) | differential viability (reversal) ([6]; H69AR cells + 2 uM doxorubicin): -13% (inactive) | viability [6, 16]: 97.9% | viability [6, 17]: 85% | inhibition [7]: 0.53% (inactive) | inhibition [8]: -3.67% (inactive) | growth inhibition [9]: -4.99% (inactive) | growth inhibition [10]: -4.07% (inactive) | viability increase [11]: -1.54% (inactive) | viability [12]: 101% (inactive) | viability [13]: 104% (inactive) | inhibition [14]: -0.26% (inactive) | RAM network inhibition [15]: 3.35% (inactive)

COc1c(S(=O)(=O)n2nc(C)cc2C)ccc(Cl)c1Cl
viability [1]: 98% | Her2 level [2]: 101% (inactive) | viability [3]: 98% (inactive) | viability [4]: 101% (inactive) | viability [5]: 98% (inactive) | differential viability (reversal) ([6]; H69AR cells + 2 uM doxorubicin): -1.02% (inactive) | viability [6, 16]: 99% | viability [6, 17]: 98% | inhibition [7]: -2.76% (inactive) | inhibition [8]: 2.33% (inactive) | growth inhibition [9]: -5.31% (inactive) | growth inhibition [10]: 8.94% (inactive) | viability increase [11]: 1.75% (inactive) | viability [12]: 95.8% (inactive) | viability [13]: 86.2% (inactive) | inhibition [14]: 1.5% (inactive) | RAM network inhibition [15]: 2.6% (inactive)

CS(=O)(=O)N(Cc1ccco1)CC(O)Cn1c2ccccc2c2ccccc21 (centres undefined)
viability [1]: 93.5% | Her2 level [2]: 71.5% (inactive) | viability [3]: 93.5% (inactive) | viability [4]: 76.8% (inactive) | viability [5]: 80.5% (inactive) | differential viability (reversal) ([6]; H69AR cells + 2 uM doxorubicin): -2.92% (inactive) | viability [6, 16]: 83.4% | viability [6, 17]: 80.5% | inhibition [7]: -3.9% (inactive) | inhibition [8]: -4.5% (inactive) | growth inhibition [9]: -6.72% (inactive) | growth inhibition [10]: -1.61% (inactive) | viability increase [11]: -4.51% (inactive) | viability [12]: 72.2% (inactive) | viability [13]: 74.5% (inactive) | inhibition [14]: 1.9% (inactive) | RAM network inhibition [15]: 1.64% (inactive)

CN(CC(=O)N1CCCCC1)S(=O)(=O)c1cccc2cccnc12
viability [1]: 99% | Her2 level [2]: 104% (inactive) | viability [3]: 99% (inactive) | viability [4]: 91.5% (inactive) | viability [5]: 97.5% (inactive) | differential viability (reversal) ([6]; H69AR cells + 2 uM doxorubicin): 1.62% (inactive) | viability [6, 16]: 95.8% | viability [6, 17]: 97.5% | inhibition [7]: -0.4% (inactive) | inhibition [8]: -1.8% (inactive) | growth inhibition [9]: -4.94% (inactive) | growth inhibition [10]: 9.9% (inactive) | viability increase [11]: -2.03% (inactive) | viability [12]: 94.6% (inactive) | viability [13]: 94.7% (inactive) | inhibition [14]: 0.26% (inactive) | RAM network inhibition [15]: 1.14% (inactive)

COC(=O)CCCCC(=O)C1C(=O)CC(C)(C)C(C(=O)OC)C1=O (centres undefined)
viability [1]: 91.5% | Her2 level [2]: 118% (inactive) | viability [3]: 91.5% (inactive) | viability [4]: 91.2% (inactive) | viability [5]: 91.7% (inactive) | differential viability (reversal) ([6]; H69AR cells + 2 uM doxorubicin): -3.76% (inactive) | viability [6, 16]: 95.5% | viability [6, 17]: 91.7% | inhibition [7]: 2.08% (inactive) | inhibition [8]: -8% (inactive) | growth inhibition [9]: -15.7% (inactive) | growth inhibition [10]: -6.2% (inactive) | viability increase [11]: -1.69% (inactive) | viability [12]: 94.4% (inactive) | viability [13]: 93.6% (inactive) | inhibition [14]: 1.31% (inactive) | RAM network inhibition [15]: -0.78% (inactive)

CCC(C)(NC(=O)c1ccc(=O)[nH]c1)C(=O)NC1CCCC1 (centres undefined)
viability [1]: 102% | Her2 level [2]: 96.5% (inactive) | viability [3]: 102% (inactive) | viability [4]: 107% (inactive) | viability [5]: 94.1% (inactive) | differential viability (reversal) ([6]; H69AR cells + 2 uM doxorubicin): 12.3% (inactive) | viability [6, 16]: 81.8% | viability [6, 17]: 94.1% | inhibition [7]: -5.2% (inactive) | inhibition [8]: -0.67% (inactive) | growth inhibition [9]: -11.7% (inactive) | growth inhibition [10]: -35% (inactive) | viability increase [11]: 0.76% (inactive) | viability [12]: 105% (inactive) | viability [13]: 97.9% (inactive) | inhibition [14]: 1.92% (inactive) | RAM network inhibition [15]: 2.77% (inactive)

Cc1ccc(-c2noc(CN3C(C)CCCC3C)n2)cc1 (centres undefined)
viability [1]: 93.5% | Her2 level [2]: 100% (inactive) | viability [3]: 93.5% (inactive) | viability [4]: 114% (inactive) | viability [5]: 89.3% (inactive) | differential viability (reversal) ([6]; H69AR cells + 2 uM doxorubicin): 5.67% (inactive) | viability [6, 16]: 83.7% | viability [6, 17]: 89.3% | inhibition [7]: -3.73% (inactive) | inhibition [8]: 2.33% (inactive) | growth inhibition [9]: -3.56% (inactive) | growth inhibition [10]: 4.79% (inactive) | viability increase [11]: 3.23% (inactive) | viability [12]: 98.8% (inactive) | viability [13]: 95.9% (inactive) | inhibition [14]: 0.67% (inactive) | RAM network inhibition [15]: 4.84% (inactive)

COc1ccc(N(C)C(=O)CCS(=O)(=O)c2cccc3nonc23)c(OC)c1
viability [1]: 89% | Her2 level [2]: 86.5% (inactive) | viability [3]: 89% (inactive) | viability [4]: 95.7% (inactive) | viability [5]: 104% (inactive) | differential viability (reversal) ([6]; H69AR cells + 2 uM doxorubicin): 9.71% (inactive) | viability [6, 16]: 93.9% | viability [6, 17]: 104% | inhibition [7]: -6.71% (inactive) | inhibition [8]: -3.49% (inactive) | growth inhibition [9]: -16.1% (inactive) | growth inhibition [10]: -20.6% (inactive) | viability increase [11]: -0.31% (inactive) | viability [12]: 100% (inactive) | viability [13]: 98.8% (inactive) | inhibition [14]: 1.43% (inactive) | RAM network inhibition [15]: 3.65% (inactive)

Cc1cccc(N2CCN(C(=O)Cn3nc(Cc4ccncc4)c4ccccc4c3=O)CC2)c1C
viability [1]: 83% | Her2 level [2]: 82% (inactive) | viability [3]: 83% (inactive) | viability [4]: 83.9% (inactive) | viability [5]: 75.9% (inactive) | differential viability (reversal) ([6]; H69AR cells + 2 uM doxorubicin): -7.61% (inactive) | viability [6, 16]: 83.5% | viability [6, 17]: 75.9% | inhibition [7]: -5.6% (inactive) | inhibition [8]: 1.5% (inactive) | growth inhibition [9]: 1.35% (inactive) | growth inhibition [10]: 6.96% (inactive) | viability increase [11]: 1.06% (inactive) | viability [12]: 70.7% (inactive) | viability [13]: 76% (inactive) | inhibition [14]: 0.445% (inactive) | RAM network inhibition [15]: 3.21% (inactive)

Cn1nnnc1SCC(=O)Nc1ccccc1-c1ccccc1
viability [1]: 100% | Her2 level [2]: 110% (inactive) | viability [3]: 100% (inactive) | viability [4]: 99% (inactive) | viability [5]: 91.2% (inactive) | differential viability (reversal) ([6]; H69AR cells + 2 uM doxorubicin): 9.64% (inactive) | viability [6, 16]: 81.6% | viability [6, 17]: 91.2% | inhibition [7]: -2.44% (inactive) | inhibition [8]: -1.33% (inactive) | growth inhibition [9]: -19.3% (inactive) | growth inhibition [10]: -10.2% (inactive) | viability increase [11]: -0.09% (inactive) | viability [12]: 97.4% (inactive) | viability [13]: 90% (inactive) | inhibition [14]: 0.31% (inactive) | RAM network inhibition [15]: 0.77% (inactive)

COc1ccc(C2CC(c3ccc(Cl)cc3Cl)n3nc(N)nc3N2)cc1 (centres undefined)
viability [1]: 95% | Her2 level [2]: 93.5% (inactive) | viability [3]: 95% (inactive) | viability [4]: 79.8% (inactive) | viability [5]: 90.4% (inactive) | differential viability (reversal) ([6]; H69AR cells + 2 uM doxorubicin): -0.635% (inactive) | viability [6, 16]: 91.1% | viability [6, 17]: 90.4% | inhibition [7]: 0.64% (inactive) | inhibition [8]: 3.67% (inactive) | growth inhibition [9]: 7.35% (inactive) | growth inhibition [10]: 25.7% (inactive) | viability increase [11]: 3.63% (inactive) | viability [12]: 90.9% (inactive) | viability [13]: 91.3% (inactive) | inhibition [14]: 1.59% (inactive) | RAM network inhibition [15]: 4.26% (inactive)
